PubChem BioAssay AID1159580 (chemical genetic matrix, 2015)
Hit rate of the full screen: of about 5,500 compounds, about 2,000 (36%) were called active. Inconclusive results (about 18%) are left out. Cut-off read from the data, not from the text of the source: active = normalized growth mostly below about 0.91 (no sharp cut-off); inconclusive = no clear call, values can overlap the other calls; inactive = mostly above about 0.92. This is one part of the list.

Assay: chemical genetic growth profiling, strain panel (AID 1159580);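 note: tested at 20 µM; growth read once vehicle control cultures reached saturation at 30 °C; 1 = growth at the plate median or of vehicle wells; lower values mean less growth of the strain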
Conditions: growth OD

Measured: normalized growth

O=c1cc(-c2ccc(O)cc2)oc2cc(O[C@@H]3O[C@H](CO)[C@@H](O)[C@H](O)[C@H]3O[C@@H]3OC[C@](O)(CO)[C@H]3O)cc(O)c12
inactive: S. cerevisiae deletion strains, locus YJR075W, strain HOC1, hits give low values 1.04 | S. cerevisiae deletion strains, locus YKL009W, strain mrt4, hits give low values 0.986 | S. cerevisiae deletion strains, locus YKL068W, hits give low values 0.991 | S. cerevisiae deletion strains, locus YKL085W, strain MDH1 (second series), hits give low values 0.999 | S. cerevisiae deletion strains, locus YKL085W, strain MDH1, hits give low values 0.999 | S. cerevisiae deletion strains, locus YKL160W, strain elf1, hits give low values 1.01 | S. cerevisiae deletion strains, locus YKL190W, strain CNB1, hits give low values 0.994 | S. cerevisiae deletion strains, locus YKR001C, strain vps1, hits give low values 0.987 | S. cerevisiae deletion strains, locus YKR026C, strain gcn3, hits give low values 0.991 | S. cerevisiae deletion strains, locus YKR091W, strain srl3, hits give low values 1.01 | S. cerevisiae deletion strains, locus YLL001W, strain dnm1, hits give low values 0.993 | S. cerevisiae deletion strains, locus YLL026W, hits give low values 0.995 | S. cerevisiae deletion strains, locus YLL041C, strain sdh2, hits give low values 1 | S. cerevisiae deletion strains, locus YLR027C, strain aat2, hits give low values 1.01 | S. cerevisiae deletion strains, locus YLR039C, strain RIC1, hits give low values 1.11 | S. cerevisiae deletion strains, locus YLR058C, strain SHM2, hits give low values 1.02 | S. cerevisiae deletion strains, locus YLR102C, strain apc9, hits give low values 0.989 | S. cerevisiae deletion strains, locus YLR113W, strain HOG1, hits give low values 1.03 | S. cerevisiae deletion strains, locus YLR221C, strain rsa3, hits give low values 1.01 | S. cerevisiae deletion strains, locus YLR258W, strain gsy2, hits give low values 0.997 | S. cerevisiae deletion strains, locus YLR262C, strain YPT6 (second series), hits give low values 0.999 | S. cerevisiae deletion strains, locus YLR262C, strain YPT6, hits give low values 1.16 | S. cerevisiae deletion strains, locus YLR268W, strain sec22, hits give low values 0.983 | S. cerevisiae deletion strains, locus YLR320W, strain mms22, hits give low values 1.02 | S. cerevisiae deletion strains, locus YLR330W, strain CHS5, hits give low values 1.04 | S. cerevisiae deletion strains, locus YLR342W, strain FKS1 (second series), hits give low values 0.994 | S. cerevisiae deletion strains, locus YLR342W, strain FKS1, hits give low values 1.01 | S. cerevisiae deletion strains, locus YLR357W, strain rsc2, hits give low values 0.979 | S. cerevisiae deletion strains, locus YLR370C, strain arc18, hits give low values 1 | S. cerevisiae deletion strains, locus YLR371W, strain rom2, hits give low values 0.985 | S. cerevisiae deletion strains, locus YLR384C, strain iki3, hits give low values 0.999 | S. cerevisiae deletion strains, locus YLR418C, strain cdc73, hits give low values 1.06 | S. cerevisiae deletion strains, locus YML016C, strain PPZ1, hits give low values 1.01 | S. cerevisiae deletion strains, locus YML032C, strain rad52, hits give low values 1 | S. cerevisiae deletion strains, locus YML120C, strain ndi1, hits give low values 1.02 | S. cerevisiae deletion strains, locus YML124C, strain tub3, hits give low values 0.991 | S. cerevisiae deletion strains, locus YMR058W, strain fet3, hits give low values 1.01 | S. cerevisiae deletion strains, locus YMR078C, strain ctf18, hits give low values 0.963 | S. cerevisiae deletion strains, locus YMR125W, strain sto1, hits give low values 0.992 | S. cerevisiae deletion strains, locus YMR129W, hits give low values 1.01 | S. cerevisiae deletion strains, locus YMR205C, strain PFK2, hits give low values 1.01 | S. cerevisiae deletion strains, locus YMR223W, strain ubp8, hits give low values 1.02 | S. cerevisiae deletion strains, locus YMR231W, strain pep5, hits give low values 0.997 | S. cerevisiae deletion strains, locus YMR263W, strain SAP30, hits give low values 1.02 | S. cerevisiae deletion strains, locus YMR307W, strain GAS1, hits give low values 1.04 | S. cerevisiae deletion strains, locus YNL067W, strain RPL9B, hits give low values 1.02 | S. cerevisiae deletion strains, locus YNL071W, strain lat1, hits give low values 1.02 | S. cerevisiae deletion strains, locus YNL153C, strain GIM3, hits give low values 1 | S. cerevisiae deletion strains, locus YNL183C, strain NPR1, hits give low values 0.979 | S. cerevisiae deletion strains, locus YNL209W, strain ssb2, hits give low values 1.01 | S. cerevisiae deletion strains, locus YNL233W, strain BNI4, hits give low values 1.02 | S. cerevisiae deletion strains, locus YNL248C, strain rpa49, hits give low values 1 | S. cerevisiae deletion strains, locus YNL250W, strain rad50, hits give low values 1 | S. cerevisiae deletion strains, locus YNL271C, strain bni1, hits give low values 1.01 | S. cerevisiae deletion strains, locus YNL298W, strain CLA4, hits give low values 0.994 | S. cerevisiae deletion strains, locus YNL307C, strain MCK1, hits give low values 0.977 | S. cerevisiae deletion strains, locus YNL322C, strain KRE1 (second series), hits give low values 0.994 | S. cerevisiae deletion strains, locus YNL322C, strain KRE1, hits give low values 1.01 | S. cerevisiae deletion strains, locus YNR049C, strain mso1, hits give low values 0.998 | S. cerevisiae deletion strains, locus YNR052C, strain pop2, hits give low values 1 | S. cerevisiae deletion strains, locus YOL012C, strain htz1 0.956 | S. cerevisiae deletion strains, locus YOL147C, strain pex11, hits give low values 0.996 | S. cerevisiae deletion strains, locus YOR001W, strain rrp6, hits give low values 1.01 | S. cerevisiae deletion strains, locus YOR061W, strain CKA2, hits give low values 1.02 | S. cerevisiae deletion strains, locus YOR069W, strain VPS5, hits give low values 1 | S. cerevisiae deletion strains, locus YOR070C, strain gyp1, hits give low values 1 | S. cerevisiae deletion strains, locus YOR080W, strain dia2, hits give low values 1 | S. cerevisiae deletion strains, locus YOR083W, strain WHI5, hits give low values 1.02 | S. cerevisiae deletion strains, locus YOR106W, strain vam3, hits give low values 1.02 | S. cerevisiae deletion strains, locus YOR136W, strain idh2, hits give low values 0.974 | S. cerevisiae deletion strains, locus YOR144C, strain elg1, hits give low values 0.989 | S. cerevisiae deletion strains, locus YOR184W, strain ser1, hits give low values 1.04 | S. cerevisiae deletion strains, locus YOR231W, strain MKK1, hits give low values 1.07 | S. cerevisiae deletion strains, locus YOR265W, strain rbl2, hits give low values 1.01 | S. cerevisiae deletion strains, locus YOR270C, strain vph1, hits give low values 1.02 | S. cerevisiae deletion strains, locus YOR290C, strain snf2, hits give low values 0.998 | S. cerevisiae deletion strains, locus YOR316C, strain cot1, hits give low values 0.992 | S. cerevisiae deletion strains, locus YPL051W, strain arl3, hits give low values 1 | S. cerevisiae deletion strains, locus YPL055C, strain LGE1, hits give low values 1.04 | S. cerevisiae deletion strains, locus YPL078C, strain atp4, hits give low values 0.999 | S. cerevisiae deletion strains, locus YPL106C, strain sse1, hits give low values 0.997 | S. cerevisiae deletion strains, locus YPL240C, strain hsp82, hits give low values 1 | S. cerevisiae deletion strains, locus YPL241C, strain CIN2, hits give low values 1.01 | S. cerevisiae deletion strains, locus YPL256C, strain CLN2, hits give low values 0.995 | S. cerevisiae deletion strains, locus YPR119W, strain clb2, hits give low values 0.984 | S. cerevisiae deletion strains, locus YPR141C, strain kar3, hits give low values 0.999 | S. cerevisiae deletion strains, locus YPR163C, strain tif3, hits give low values 0.979 | S. cerevisiae deletion strains, locus YPR167C, strain met16, hits give low values 0.981 | S. cerevisiae deletion strains, strain wtn01, hits give low values 0.99 | S. cerevisiae strains, strain wild type, hits give low values 1.01
